The text below walks through data of article PMC7862700, “An all-to-all approach to the identification of sequence-specific readers for epigenetic DNA modifications on cytosine”.

Assay in all cases: DAPPL (digital affinity profiling via proximity ligation, sequencing); 10 mM Tris-HCl pH 7.5, 50 mM NaCl, 1 mM DTT, 4% glycerol, room temperature, 30 min; GST-TFs on glutathione beads, 16-mer random dsDNA library, 0.1% formaldehyde crosslink after washing; high values mean tight binding
One test has as its target T1, FEV (Homo sapiens, UniProt Q99581 1-238).
T1 sequence: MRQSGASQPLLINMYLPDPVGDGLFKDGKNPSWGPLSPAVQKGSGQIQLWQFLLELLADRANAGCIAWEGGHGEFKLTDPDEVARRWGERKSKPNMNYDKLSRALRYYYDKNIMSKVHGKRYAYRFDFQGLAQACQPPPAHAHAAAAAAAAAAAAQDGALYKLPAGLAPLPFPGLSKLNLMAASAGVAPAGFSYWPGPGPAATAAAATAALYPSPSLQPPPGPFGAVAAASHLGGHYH
The conditions noted are these: protein: recombinant; tags: N-terminal GST; dsDNA, one strand shown. The method, boiled down:
(§1)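 Beads coated with glutathione captured GST-fused human transcription factors that had been expressed in yeast, and the factors were then given DNA barcodes and pooled with a tag-only sample. The pools were incubated with 200 nmole of a random double-stranded 16-mer DNA library in Tris/NaCl/DTT/glycerol buffer for 30 min at room temperature, washed, crosslinked with 0.1% formaldehyde and proximity-ligated with BsaI/T4 ligase at 37 °C for 1 h. PCR amplification and Illumina NextSeq500 sequencing came last. Binding signal is each hexamer's read frequency for a factor divided by its frequency for the tag-only sample.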

The target in a further test is ETV5 (Homo sapiens, UniProt P41161 1-510). To be noted: protein: recombinant; tags: N-terminal GST; dsDNA, one strand shown. The method, boiled down:
as §1

The target in the next test is HSF1 (Homo sapiens, UniProt Q00613 1-529). To be noted: protein: recombinant; tags: N-terminal GST; chain copies: 3; dsDNA, one strand shown. A digest of the protocol: as §1
The target of the next test is T2, SPIC (Homo sapiens, UniProt Q8N5J4 1-248).
T2 sequence: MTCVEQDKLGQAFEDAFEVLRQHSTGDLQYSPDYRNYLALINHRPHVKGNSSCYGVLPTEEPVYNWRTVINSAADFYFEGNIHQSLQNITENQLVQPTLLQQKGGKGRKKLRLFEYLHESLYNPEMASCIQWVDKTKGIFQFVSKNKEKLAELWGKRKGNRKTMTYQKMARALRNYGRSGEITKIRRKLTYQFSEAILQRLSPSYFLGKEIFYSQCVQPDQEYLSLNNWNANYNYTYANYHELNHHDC
To be noted: protein: recombinant; tags: N-terminal GST; dsDNA, one strand shown. A digest of the protocol: as §1

A further test deals with ELF4 (Homo sapiens, UniProt Q99607 1-663). The conditions noted are these: protein: recombinant; tags: N-terminal GST; dsDNA, one strand shown. A digest of the protocol:
as §1

For another test, the target named is T3, ELK4 (Homo sapiens, UniProt P28324-2 1-405).
T3 sequence: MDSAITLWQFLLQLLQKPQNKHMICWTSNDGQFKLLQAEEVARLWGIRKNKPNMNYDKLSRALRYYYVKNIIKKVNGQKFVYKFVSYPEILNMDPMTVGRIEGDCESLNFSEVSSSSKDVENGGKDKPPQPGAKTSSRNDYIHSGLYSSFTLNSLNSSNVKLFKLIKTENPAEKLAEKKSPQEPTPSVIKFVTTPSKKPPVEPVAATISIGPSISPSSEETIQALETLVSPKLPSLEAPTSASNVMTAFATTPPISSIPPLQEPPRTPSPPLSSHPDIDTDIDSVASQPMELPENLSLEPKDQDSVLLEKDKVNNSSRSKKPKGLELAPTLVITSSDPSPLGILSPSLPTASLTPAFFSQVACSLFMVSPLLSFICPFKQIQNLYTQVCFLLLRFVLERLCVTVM
To be noted: protein: recombinant; tags: N-terminal GST; dsDNA, one strand shown. A digest of the protocol: as §1

The next test has as its target T4, ETV2 (Homo sapiens, UniProt O00321 1-342).
T4 sequence: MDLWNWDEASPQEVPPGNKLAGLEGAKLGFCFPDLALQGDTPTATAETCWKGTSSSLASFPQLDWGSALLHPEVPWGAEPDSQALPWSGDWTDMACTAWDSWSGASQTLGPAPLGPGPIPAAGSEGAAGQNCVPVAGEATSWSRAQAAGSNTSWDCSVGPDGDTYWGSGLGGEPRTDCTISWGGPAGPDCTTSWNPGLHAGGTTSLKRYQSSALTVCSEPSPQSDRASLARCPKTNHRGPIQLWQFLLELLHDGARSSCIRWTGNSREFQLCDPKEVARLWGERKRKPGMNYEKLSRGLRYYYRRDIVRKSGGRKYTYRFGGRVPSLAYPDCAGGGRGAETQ
To be noted: protein: recombinant; tags: N-terminal GST; dsDNA, one strand shown. A digest of the protocol: as §1

The next test deals with T5, ELF3 (Homo sapiens, UniProt P78545 1-371).
T5 sequence: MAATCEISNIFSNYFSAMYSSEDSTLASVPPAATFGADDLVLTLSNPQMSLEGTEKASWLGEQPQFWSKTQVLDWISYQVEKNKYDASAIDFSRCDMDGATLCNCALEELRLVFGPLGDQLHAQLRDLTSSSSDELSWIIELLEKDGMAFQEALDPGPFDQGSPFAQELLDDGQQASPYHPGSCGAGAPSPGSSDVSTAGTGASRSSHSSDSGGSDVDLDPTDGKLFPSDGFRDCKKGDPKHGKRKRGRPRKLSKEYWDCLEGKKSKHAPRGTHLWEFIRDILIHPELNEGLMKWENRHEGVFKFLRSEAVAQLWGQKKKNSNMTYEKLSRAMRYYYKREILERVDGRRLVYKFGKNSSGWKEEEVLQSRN
To be noted: protein: recombinant; tags: N-terminal GST; dsDNA, one strand shown. The method, boiled down:
as §1

Another test has as its target CRX (Homo sapiens, UniProt O43186 1-299). To be noted: protein: recombinant; tags: N-terminal GST; dsDNA, one strand shown. A digest of the protocol:
as §1

For the next test, the target named is ETV1 (Homo sapiens, UniProt P50549 1-477). To be noted: protein: recombinant; tags: N-terminal GST; dsDNA, one strand shown. The method, boiled down:
as §1

The next test deals with T6, ERF (Homo sapiens, UniProt P50548 1-548).
T6 sequence: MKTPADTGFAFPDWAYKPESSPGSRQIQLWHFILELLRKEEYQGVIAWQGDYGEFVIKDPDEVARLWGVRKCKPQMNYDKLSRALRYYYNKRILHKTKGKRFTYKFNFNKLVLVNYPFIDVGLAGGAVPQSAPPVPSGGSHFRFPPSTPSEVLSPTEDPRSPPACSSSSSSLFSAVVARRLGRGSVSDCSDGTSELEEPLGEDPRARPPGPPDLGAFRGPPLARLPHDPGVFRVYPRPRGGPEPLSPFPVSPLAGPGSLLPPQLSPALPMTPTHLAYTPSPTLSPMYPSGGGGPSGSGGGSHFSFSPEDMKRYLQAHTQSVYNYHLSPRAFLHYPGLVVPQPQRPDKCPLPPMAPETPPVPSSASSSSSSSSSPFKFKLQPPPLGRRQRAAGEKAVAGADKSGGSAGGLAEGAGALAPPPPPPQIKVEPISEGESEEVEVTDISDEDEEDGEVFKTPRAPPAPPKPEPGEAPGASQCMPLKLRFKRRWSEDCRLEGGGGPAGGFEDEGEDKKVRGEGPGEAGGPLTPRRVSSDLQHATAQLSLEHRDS
The conditions noted are these: protein: recombinant; tags: N-terminal GST; dsDNA, one strand shown. A digest of the protocol: as §1

The target of another test is T7, ETV3L (Homo sapiens, UniProt Q6ZN32 1-361).
T7 sequence: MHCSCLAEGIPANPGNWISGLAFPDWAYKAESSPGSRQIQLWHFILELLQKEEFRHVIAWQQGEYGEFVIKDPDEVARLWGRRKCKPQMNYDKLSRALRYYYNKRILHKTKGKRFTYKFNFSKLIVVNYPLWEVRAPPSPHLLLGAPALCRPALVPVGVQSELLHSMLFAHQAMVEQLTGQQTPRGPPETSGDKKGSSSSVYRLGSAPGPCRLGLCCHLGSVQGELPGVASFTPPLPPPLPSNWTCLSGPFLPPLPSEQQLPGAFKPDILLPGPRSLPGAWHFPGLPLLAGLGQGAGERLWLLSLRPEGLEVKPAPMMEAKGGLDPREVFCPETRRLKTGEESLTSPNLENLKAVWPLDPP
To be noted: protein: recombinant; tags: N-terminal GST; dsDNA, one strand shown. The method, boiled down:
as §1

For the next test, the target named is T8, ETS2 (Homo sapiens, UniProt P15036 1-469).
T8 sequence: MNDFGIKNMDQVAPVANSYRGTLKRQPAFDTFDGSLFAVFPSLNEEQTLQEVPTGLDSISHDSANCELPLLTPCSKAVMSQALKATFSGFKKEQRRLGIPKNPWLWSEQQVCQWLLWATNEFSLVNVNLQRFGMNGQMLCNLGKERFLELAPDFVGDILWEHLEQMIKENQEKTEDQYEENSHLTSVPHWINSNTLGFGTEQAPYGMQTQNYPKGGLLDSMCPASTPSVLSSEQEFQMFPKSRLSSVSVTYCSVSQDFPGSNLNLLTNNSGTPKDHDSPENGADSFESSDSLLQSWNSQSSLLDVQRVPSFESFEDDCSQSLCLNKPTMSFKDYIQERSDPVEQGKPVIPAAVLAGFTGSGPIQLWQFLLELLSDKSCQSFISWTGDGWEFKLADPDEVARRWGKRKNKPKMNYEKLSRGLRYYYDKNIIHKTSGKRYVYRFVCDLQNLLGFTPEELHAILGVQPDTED
The conditions noted are these: protein: recombinant; tags: N-terminal GST; dsDNA, one strand shown. A digest of the protocol: as §1

The target in another test is T9, SPDEF (Homo sapiens, UniProt O95238 1-335).
T9 sequence: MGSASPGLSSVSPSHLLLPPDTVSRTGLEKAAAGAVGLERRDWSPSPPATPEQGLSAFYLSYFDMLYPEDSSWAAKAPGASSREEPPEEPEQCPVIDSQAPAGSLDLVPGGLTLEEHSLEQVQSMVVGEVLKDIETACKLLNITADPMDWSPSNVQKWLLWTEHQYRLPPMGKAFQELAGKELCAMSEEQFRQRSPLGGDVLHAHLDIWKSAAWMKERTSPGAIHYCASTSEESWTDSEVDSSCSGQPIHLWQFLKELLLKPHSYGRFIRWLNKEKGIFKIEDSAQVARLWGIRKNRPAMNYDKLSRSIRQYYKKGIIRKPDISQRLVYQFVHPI
To be noted: protein: recombinant; tags: N-terminal GST; dsDNA, one strand shown. A digest of the protocol: as §1

For a further test, the target named is T10, ETV7 (Homo sapiens, UniProt Q9Y603 1-341).
T10 sequence: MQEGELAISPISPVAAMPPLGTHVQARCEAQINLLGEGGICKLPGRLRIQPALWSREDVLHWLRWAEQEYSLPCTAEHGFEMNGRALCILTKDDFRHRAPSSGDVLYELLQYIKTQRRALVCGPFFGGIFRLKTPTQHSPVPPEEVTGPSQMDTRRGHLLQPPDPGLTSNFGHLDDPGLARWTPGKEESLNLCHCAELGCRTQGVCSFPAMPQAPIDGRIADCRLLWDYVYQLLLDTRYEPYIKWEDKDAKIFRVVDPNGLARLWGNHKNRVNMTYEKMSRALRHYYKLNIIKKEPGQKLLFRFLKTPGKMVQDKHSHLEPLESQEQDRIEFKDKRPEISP
To be noted: protein: recombinant; tags: N-terminal GST; dsDNA, one strand shown. A digest of the protocol: as §1

Another test addresses T11, ELF5 (Homo sapiens, UniProt Q9UKW6-2 1-255).
T11 sequence: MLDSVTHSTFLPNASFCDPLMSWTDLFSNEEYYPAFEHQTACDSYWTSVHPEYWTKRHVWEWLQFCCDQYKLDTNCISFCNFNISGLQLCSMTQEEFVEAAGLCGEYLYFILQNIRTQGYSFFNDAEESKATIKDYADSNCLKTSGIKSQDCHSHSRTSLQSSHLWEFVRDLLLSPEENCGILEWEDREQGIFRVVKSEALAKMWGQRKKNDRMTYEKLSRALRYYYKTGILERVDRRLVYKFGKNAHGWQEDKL
The conditions noted are these: protein: recombinant; tags: N-terminal GST; dsDNA, one strand shown. The method, boiled down: as §1

Another test has as its target T12, ETV3 (Homo sapiens, UniProt P41162-2 1-143).
T12 sequence: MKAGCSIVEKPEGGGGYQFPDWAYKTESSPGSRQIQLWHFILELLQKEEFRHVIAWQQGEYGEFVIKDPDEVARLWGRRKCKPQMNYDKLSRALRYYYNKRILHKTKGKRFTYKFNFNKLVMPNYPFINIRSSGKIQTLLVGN
To be noted: protein: recombinant; tags: N-terminal GST; dsDNA, one strand shown. A digest of the protocol: as §1

A further test deals with ETV6 (Homo sapiens, UniProt P41212 1-452). The conditions noted are these: protein: recombinant; tags: N-terminal GST; dsDNA, one strand shown. A digest of the protocol:
as §1

Sequence of CRX (O43186 whole entry): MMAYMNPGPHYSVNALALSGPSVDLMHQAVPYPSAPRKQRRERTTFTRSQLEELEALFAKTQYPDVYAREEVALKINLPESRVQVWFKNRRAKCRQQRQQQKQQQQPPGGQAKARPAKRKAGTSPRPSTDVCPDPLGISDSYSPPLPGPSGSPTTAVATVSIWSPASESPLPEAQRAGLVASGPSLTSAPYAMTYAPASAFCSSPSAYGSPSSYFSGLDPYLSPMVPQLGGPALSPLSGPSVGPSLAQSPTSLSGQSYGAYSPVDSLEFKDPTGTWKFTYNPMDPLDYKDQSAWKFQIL
Sequence of ETV5 (P41161 whole entry): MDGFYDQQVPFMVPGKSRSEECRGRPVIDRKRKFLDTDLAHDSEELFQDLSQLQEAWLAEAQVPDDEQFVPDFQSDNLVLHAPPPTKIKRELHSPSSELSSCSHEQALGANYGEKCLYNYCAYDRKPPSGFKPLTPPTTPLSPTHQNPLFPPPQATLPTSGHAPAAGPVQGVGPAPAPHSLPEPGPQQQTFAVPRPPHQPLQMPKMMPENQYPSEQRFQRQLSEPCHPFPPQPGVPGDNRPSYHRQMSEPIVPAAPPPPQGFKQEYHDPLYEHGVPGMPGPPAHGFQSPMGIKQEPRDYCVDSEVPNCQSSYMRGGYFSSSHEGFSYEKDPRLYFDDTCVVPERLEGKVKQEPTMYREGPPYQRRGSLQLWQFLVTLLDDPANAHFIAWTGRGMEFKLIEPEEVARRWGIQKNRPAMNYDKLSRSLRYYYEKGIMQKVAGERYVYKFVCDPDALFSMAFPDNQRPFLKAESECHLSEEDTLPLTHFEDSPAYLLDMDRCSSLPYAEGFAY
Sequence of ELF4 (Q99607 whole entry): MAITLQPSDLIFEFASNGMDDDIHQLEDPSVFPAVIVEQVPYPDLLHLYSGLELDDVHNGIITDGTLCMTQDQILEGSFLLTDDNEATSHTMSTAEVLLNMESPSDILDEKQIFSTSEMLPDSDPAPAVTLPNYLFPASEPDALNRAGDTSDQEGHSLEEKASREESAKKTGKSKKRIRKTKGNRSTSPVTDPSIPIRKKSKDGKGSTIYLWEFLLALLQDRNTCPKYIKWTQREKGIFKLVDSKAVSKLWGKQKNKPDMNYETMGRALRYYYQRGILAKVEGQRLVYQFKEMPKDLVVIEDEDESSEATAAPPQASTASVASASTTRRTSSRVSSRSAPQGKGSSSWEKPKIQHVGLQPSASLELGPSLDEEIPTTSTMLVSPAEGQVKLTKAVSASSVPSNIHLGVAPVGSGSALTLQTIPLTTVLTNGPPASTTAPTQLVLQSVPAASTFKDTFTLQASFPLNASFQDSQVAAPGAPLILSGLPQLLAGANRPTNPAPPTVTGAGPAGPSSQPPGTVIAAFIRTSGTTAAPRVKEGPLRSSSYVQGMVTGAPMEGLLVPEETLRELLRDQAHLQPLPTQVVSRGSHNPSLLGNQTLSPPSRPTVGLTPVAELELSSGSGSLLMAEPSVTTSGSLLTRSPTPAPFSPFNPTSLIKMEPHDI
Sequence of ETV6 (P41212 whole entry): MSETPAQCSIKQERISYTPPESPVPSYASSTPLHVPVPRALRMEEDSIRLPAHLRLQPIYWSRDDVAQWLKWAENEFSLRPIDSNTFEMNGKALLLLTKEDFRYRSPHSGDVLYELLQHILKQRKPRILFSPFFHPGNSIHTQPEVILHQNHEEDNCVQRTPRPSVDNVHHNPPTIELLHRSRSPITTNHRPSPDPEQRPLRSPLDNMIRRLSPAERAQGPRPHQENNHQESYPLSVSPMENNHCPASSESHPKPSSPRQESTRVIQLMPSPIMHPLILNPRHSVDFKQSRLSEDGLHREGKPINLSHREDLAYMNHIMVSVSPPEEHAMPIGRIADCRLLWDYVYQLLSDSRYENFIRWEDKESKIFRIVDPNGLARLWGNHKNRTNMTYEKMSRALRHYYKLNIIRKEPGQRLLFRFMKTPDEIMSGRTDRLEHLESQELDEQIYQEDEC
Sequence of ETV1 (P50549 whole entry): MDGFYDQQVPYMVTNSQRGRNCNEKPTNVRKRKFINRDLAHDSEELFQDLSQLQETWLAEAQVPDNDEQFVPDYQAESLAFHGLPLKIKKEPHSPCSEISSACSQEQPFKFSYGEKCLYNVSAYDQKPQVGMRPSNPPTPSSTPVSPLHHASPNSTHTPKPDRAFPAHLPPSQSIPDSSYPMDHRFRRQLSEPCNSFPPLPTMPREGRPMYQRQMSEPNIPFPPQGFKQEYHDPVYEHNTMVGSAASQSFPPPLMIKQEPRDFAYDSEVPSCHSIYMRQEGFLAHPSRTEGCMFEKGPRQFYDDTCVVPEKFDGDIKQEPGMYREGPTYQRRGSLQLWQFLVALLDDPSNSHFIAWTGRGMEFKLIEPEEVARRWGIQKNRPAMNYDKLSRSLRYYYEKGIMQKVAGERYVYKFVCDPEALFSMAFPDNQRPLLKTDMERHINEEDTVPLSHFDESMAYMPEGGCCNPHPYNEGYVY
Sequence of HSF1 (Q00613 whole entry): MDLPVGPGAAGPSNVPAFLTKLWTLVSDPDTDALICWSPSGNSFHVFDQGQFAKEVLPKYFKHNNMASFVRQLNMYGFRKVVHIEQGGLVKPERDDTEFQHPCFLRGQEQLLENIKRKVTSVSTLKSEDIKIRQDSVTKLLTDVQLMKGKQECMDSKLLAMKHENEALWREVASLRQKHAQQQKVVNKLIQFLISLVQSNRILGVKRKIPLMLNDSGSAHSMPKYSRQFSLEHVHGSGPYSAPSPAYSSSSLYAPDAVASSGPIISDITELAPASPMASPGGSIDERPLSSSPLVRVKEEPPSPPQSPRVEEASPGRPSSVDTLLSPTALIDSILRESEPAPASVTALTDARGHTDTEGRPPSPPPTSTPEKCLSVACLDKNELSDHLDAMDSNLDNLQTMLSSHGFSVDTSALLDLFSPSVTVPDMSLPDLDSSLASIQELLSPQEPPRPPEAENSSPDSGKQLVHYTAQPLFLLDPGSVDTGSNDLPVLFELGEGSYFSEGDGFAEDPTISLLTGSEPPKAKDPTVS

As for ATTGTT, the binding signal with FEV is 1.52 fold enrichment (6-mer frequency, TF over GST control); with ETV5, 1.57 fold enrichment (6-mer frequency, TF over GST control); in the test with HSF1, 1.63 fold enrichment (6-mer frequency, TF over GST control); with SPIC, 1.45 fold enrichment (6-mer frequency, TF over GST control); with ELF4, 1.41 fold enrichment (6-mer frequency, TF over GST control); with ELK4 it was 1.4 fold enrichment (6-mer frequency, TF over GST control). Besides, the binding signal in the test with ETV2 was 1.57 fold enrichment (6-mer frequency, TF over GST control); in the test with ELF3 it was 1.49 fold enrichment (6-mer frequency, TF over GST control); in the test with CRX it was 1.55 fold enrichment (6-mer frequency, TF over GST control); in the test with ETV1 it was 1.47 fold enrichment (6-mer frequency, TF over GST control); in the test with ERF it was 1.65 fold enrichment (6-mer frequency, TF over GST control); with ETV3L, 1.55 fold enrichment (6-mer frequency, TF over GST control). The binding signal was 1.47 fold enrichment (6-mer frequency, TF over GST control) with ETS2; 1.46 fold enrichment (6-mer frequency, TF over GST control) with SPDEF; 1.47 fold enrichment (6-mer frequency, TF over GST control) with ETV7; 1.36 fold enrichment (6-mer frequency, TF over GST control) with ELF5; 1.56 fold enrichment (6-mer frequency, TF over GST control) in the test with ETV3; 1.51 fold enrichment (6-mer frequency, TF over GST control) in the test with ETV6.
